# The list is not random: actives were taken first. Their share in the collection is about 1.6%.
# KCNQ2 block – blocks the rat KCNQ2 potassium channel; O88943; CHO-K1 KCNQ2, FluxOR thallium flux, 20 min; active compounds read low; B-score at 10 µM; 310,000 compounds, 1.1% hits; AID 2156;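 active = fluorescence ratio B-score at most minus 3 library SDs, with starting brightness B-score within 2 library SDs, cut at about -5.5 in these data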
# Target sequence (O88943 whole entry, looked up): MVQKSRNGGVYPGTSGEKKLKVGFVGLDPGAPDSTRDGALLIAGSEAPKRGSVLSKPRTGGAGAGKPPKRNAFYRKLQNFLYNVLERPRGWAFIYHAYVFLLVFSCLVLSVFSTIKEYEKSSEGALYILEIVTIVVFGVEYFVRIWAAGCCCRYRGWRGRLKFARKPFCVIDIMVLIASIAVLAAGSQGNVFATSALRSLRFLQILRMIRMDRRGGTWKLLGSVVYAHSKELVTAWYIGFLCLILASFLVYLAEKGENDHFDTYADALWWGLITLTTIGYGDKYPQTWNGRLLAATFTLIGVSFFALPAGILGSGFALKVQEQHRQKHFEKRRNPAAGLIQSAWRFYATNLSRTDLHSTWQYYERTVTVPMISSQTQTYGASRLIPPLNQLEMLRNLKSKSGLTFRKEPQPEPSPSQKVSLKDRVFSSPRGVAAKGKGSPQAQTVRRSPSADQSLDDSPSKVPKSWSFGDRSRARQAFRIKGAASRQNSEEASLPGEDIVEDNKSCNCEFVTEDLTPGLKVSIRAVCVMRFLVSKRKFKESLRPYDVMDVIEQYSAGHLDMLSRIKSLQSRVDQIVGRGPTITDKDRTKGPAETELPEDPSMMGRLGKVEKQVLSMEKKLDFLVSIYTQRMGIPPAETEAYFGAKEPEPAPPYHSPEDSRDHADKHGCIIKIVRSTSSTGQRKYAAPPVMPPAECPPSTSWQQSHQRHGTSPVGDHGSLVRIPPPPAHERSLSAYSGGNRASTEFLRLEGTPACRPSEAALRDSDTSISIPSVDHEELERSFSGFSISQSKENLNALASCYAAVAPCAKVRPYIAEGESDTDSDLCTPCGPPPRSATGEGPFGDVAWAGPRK
# KCNQ2 enhance – KCNQ2 (rat) channel potentiation; O88943; CHO-K1 KCNQ2, FluxOR thallium flux fluorescence; active compounds read high; B-score at 10 µM; 310,000 compounds, 0.54% hits; AID 2239;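 active = fluorescence ratio B-score at least 3 SD of library B-scores, with initial fluorescence B-score within 3 of them, cut at about 5.3 in these data; same plate scores as AID 2156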;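 also: B-score of peak minus minimum over baseline fluorescence ratio after K+ and Tl+ stimulus; positive B-score means potentiation of KCNQ2 with more thallium influx and brighter signal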
# Starred values were filed as active, the others as inactive; i = inactive; · = not tested or not shown.
SMILES,KCNQ2 block,KCNQ2 enhance
Cc1ccc(S(=O)(=O)NC2c3cccc4cccc(c34)C2Sc2n[nH]c(N)n2)cc1 (configuration not stated),i,·
Cc1ccccc1-n1c(SCC(=O)c2c(N)n(C)c(=O)n(C)c2=O)nnc1-c1cccnc1,i,·
Cc1cc(Cl)ccc1OCC(=O)NCCOc1nc(N2CCCCC2)nc(N2CCOCC2)n1,i,·
Cc1oc2c(c1C(=O)Nc1cccc(C(=O)O)c1)CCCC2,i,5.6*
CCCN(CCC)C(=O)CC(c1ccccc1)c1cc(C)ccc1O (configuration not stated),-6*,-6
Cc1cccc(OCc2n(CC(=O)OC3CC(C)CCC3C(C)C)c3ccccc3[n+]2C)c1 (configuration not stated),-6.3*,-6.3
COc1cc(-c2noc(CCCC(=O)Nc3ccc(C(N)=O)cc3)n2)cc(OC)c1OC,i,1.1
COc1ccc(C)cc1NC(=O)CCNC(=O)c1ccco1,i,0.11
CC[C@H](NC(=O)c1c(C)c(-c2ccccc2)nc2ccccc12)c1ccccc1,-11*,-11
c1ccc(COCCC2CO2)cc1 (configuration not stated),i,·
O=C(NCCc1cnc[nH]1)c1ccc(-c2ccccc2)cc1,i,·
COc1ccc(OC)c(NC(=O)c2cc3ccccc3o2)c1,i,·
COc1ccc(NC(=O)C(c2ccccc2)N2CCN(c3ccccn3)CC2)cc1Cl (configuration not stated),-6.3*,-6.3
Cc1cc(OCC(=O)N2CCc3ccccc3C2)c(C)cc1Br,-6.1*,-6.1
Cc1ncc(CN2CCN(C(C)C)C(CCO)C2)s1 (configuration not stated),i,0.73
Cc1ccc(NS(=O)(=O)c2ccccc2Cl)c2c1CC(C)(C)O2,-6*,-6
OCCCCc1nccc2c1[nH]c1ccccc12,i,·
O=C(COc1cc(O)c2c(=O)cc(-c3ccccc3)oc2c1)c1ccccc1,-5.9*,-5.9
O=C(Nc1ccc(Br)cc1)c1cccc(S(=O)(=O)Nc2cnc3ccccc3c2)c1,i,0.59
O=[N+]([O-])c1cccc(S(=O)(=O)N/N=C\c2ccc3c(c2)OCO3)c1,i,0.84
O=c1c2ccccc2[nH]c(=S)n1C1CCCCC1,i,·
O=C(NNC(=O)c1ccccc1Cl)c1ccccc1Cl,i,0.96
CCOC(=O)c1ccc(N=c2sc(C(=O)OC)cc(=O)n2Cc2ccc3c(c2)OCO3)cc1,-5.9*,-5.9
CC1(C)CC(=O)C(C(C2=C(O)CC(C)(C)CC2=O)c2cccnc2)C(=O)C1 (configuration not stated),i,0.16
COc1ccc2oc(=O)c(C(=O)N3CCN(C(=O)c4ccco4)CC3)cc2c1,i,·
SMILES,KCNQ2 block,KCNQ2 enhance
Cc1ccc(N2C(=O)N(CC(=O)NC(c3ccccc3)c3ccccc3)C(=O)C2C)cc1 (configuration not stated),-6*,-6
COCCCNC(=O)c1ccccc1Oc1ccccc1,i,·
CN(C(=O)CC1C(=O)NCCN1CC(c1ccccc1)c1ccccc1)C(C1CC1)C1CC1 (configuration not stated),i,·
CCN(CC)C(=O)c1cc2c(=O)n3ccccc3nc2s1,i,0.76
Cc1cccc(N2CCN(C(=O)Cc3c(C(=O)O)[nH]c4ccc(Cl)cc34)CC2)c1C,i,7*
COc1cccc(OCCNC(=O)c2cc([N+](=O)[O-])cc([N+](=O)[O-])c2)c1,i,0.73
CNC(=O)/C(C#N)=C/c1cccc(Oc2ccccc2)c1,-5.9*,-5.9
OCCN1CCN(CCCN2c3ccccc3Sc3ccc(Cl)cc32)CC1,i,·
O=C(O)C1CCCCC1C(=O)NCCCN1CCCC1=O (configuration not stated),i,1.9
O=C(N/N=C/c1cccc([N+](=O)[O-])c1)C1CC1c1ccccc1 (configuration not stated),i,15*
CC(NC(=O)Cc1ccc([N+](=O)[O-])cc1)c1ccc2c(c1)OCO2 (configuration not stated),i,·
COc1cccc(C(=O)NC(C)c2ccc(-c3ccccc3)cc2)c1OC (configuration not stated),-6*,-6
N#Cc1ccc(NC(=S)Nc2ccccc2)cc1,i,0.79
Cc1ccc(N2C(=O)c3cccc4c(Oc5ccccc5[N+](=O)[O-])ccc(c34)C2=O)c(C)c1,-6*,-6
Oc1ccc2ccccc2c1C=Nc1ccccc1Br,i,·
Cc1ccc(OCCCCN2CCCCC2)c(C)c1,i,0.92
O=C1c2ccccc2C(=O)N1CC1c2ccccc2CCN1C(=O)C1CCCCC1 (configuration not stated),-6.9*,-6.9
COc1nc(NC(C)=O)nc(C)c1Br,i,0.56
CCc1noc(C)c1C(=O)N1CCCSC1=Nc1ccccc1C(C)C,-5.7*,-5.7
O=C(CN1CCN(CC(=O)Nc2ccccc2F)CC1)Nc1cccc(F)c1,i,1.5
O=C(Nc1ccc(N2CCN(c3ncccc3C(F)(F)F)CC2)nc1)c1cccs1,i,0.53
COC(=O)c1nn(C23CC4CC(CC(C4)C2)C3)c2c1C(=O)N(c1ccc(Br)cc1)C2=O,-6.5*,-6.5
Cc1cc2oc(=O)cc(CN(C)Cc3cccc(F)c3)c2cc1C,i,2
COc1ccccc1NC(=O)C(CC(C)C)NC(=O)C1CCCCC1 (configuration not stated),i,·
CCOC(=O)c1ccc2nc(C)c(CCC(C)=O)c(Cl)c2c1,i,·
SMILES,KCNQ2 block,KCNQ2 enhance
COc1ccc(CN2CCN(C(=O)CC(C)C)CC2)cc1Br,i,·
COc1cc(C(=O)NNC(=S)Nc2ccc(S(N)(=O)=O)cc2)cc(OC)c1OC,-6.1*,-6.1
CCOC(=O)c1sc2nc(CC(=O)OC)nc(NCc3ccco3)c2c1C,i,1.5
Cc1ccc(-n2cc(CNCCCn3cccn3)c(-c3cccc(C)c3)n2)cc1,i,·
O=C(NCC1CCCN(Cc2ccc3c(c2)OCCO3)C1)c1ccc2c(c1)OCO2 (configuration not stated),i,0.77
Cc1ccc(S(=O)(=O)c2ccc(C)cc2)cc1,i,0.96
COc1cc(Cl)c(C)cc1NC(=O)CNC(C)c1ccccc1OC (configuration not stated),-5.8*,-5.8
O=S(=O)(NC1c2cccc3cccc(c23)C1Sc1ncccn1)c1ccccc1 (configuration not stated),-6.4*,-6.4
COc1cccc(N2CCN(c3ncnc4c3[nH]c3ccccc34)CC2C)c1 (configuration not stated),-11*,-11
Nc1cc2c(cc1C(=O)c1ccccc1)OCCO2,i,·
Cc1c(C(=O)N(C)Cc2ccc(OC(F)F)cc2)oc2ccccc12,i,·
CCOc1ccccc1NC(=O)C(NCCN(C)C)c1ccccc1 (configuration not stated),i,1.8
Clc1ccc(COn2c(-c3ccc(Cl)cc3)nc3ccccc32)cc1,i,·
Cc1ccccc1OC1C(=O)N(Cc2ccc3c(c2)OCO3)C1c1sccc1C (configuration not stated),-6*,-6
CCn1c(SCC(=O)N/N=C/c2ccccc2OCC(=O)O)nnc1-c1ccc(OC)cc1,i,1.1

# Bioassay records (PubChem)
